Laboratory results from PubChem BioAssay (EPA / NIEHS).
Calls of active or inactive are those of the source. Rule for the calls: active = hit-call score of the fitted dose curve at least 0.9, where 1 is the maximum; inactive = score below 0.9.

Read-out: Glutathione S-transferase M3 (GSTM3), GSTM3 (gene 2947)
Experiment: LTEA_HepaRG_GSTM3: Life Technologies and Expression Analysis (LTEA) Assay for Glutathione S-transferase M3 (GSTM3) using HepaRG (AID 2283501)
Conditions: mRNA level, 48 h; actives raise or lower the signal
Method in brief: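 Expression of GSTM3 is determined by qRT-PCR in human liver HepaRG cells treated 48 h with an 8-point half-log range from 100 uM in 0.5% DMSO.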

Chain of Hypoxia-inducible factor 1-alpha (Homo sapiens) (Q16665 whole entry, looked up): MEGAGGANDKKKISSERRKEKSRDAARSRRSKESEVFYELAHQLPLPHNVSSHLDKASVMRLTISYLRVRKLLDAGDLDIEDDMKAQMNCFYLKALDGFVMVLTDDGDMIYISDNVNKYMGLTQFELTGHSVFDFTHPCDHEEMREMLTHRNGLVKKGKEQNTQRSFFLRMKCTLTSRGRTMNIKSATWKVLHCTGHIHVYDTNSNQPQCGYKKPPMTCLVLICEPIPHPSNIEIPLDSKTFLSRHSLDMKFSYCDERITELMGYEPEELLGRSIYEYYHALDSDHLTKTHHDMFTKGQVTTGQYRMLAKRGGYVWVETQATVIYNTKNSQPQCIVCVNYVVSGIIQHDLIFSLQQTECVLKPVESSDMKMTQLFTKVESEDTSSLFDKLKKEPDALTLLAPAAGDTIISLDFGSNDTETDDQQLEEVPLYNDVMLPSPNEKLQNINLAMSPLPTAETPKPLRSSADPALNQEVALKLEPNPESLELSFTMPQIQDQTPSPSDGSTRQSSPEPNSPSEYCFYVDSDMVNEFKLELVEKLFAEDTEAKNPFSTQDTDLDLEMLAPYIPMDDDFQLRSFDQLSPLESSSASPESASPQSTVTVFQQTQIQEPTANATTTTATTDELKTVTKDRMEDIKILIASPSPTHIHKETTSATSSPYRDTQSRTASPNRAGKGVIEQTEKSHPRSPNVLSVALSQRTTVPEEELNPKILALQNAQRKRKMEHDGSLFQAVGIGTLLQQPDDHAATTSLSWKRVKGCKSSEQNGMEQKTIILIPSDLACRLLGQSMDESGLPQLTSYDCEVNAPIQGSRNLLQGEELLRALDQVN

**Q.** `COc1cc(C=O)ccc1O` was tested. Which outcome did it give?
**A.** The outcome was “inactive”.

**Q.** With `COC(=O)c1ccc(O)cc1` as the molecule, how does the outcome read?
**A.** Its outcome is “inactive”.

**Q.** With `C=CCc1ccc(O)c(OC)c1` as the molecule, how does the outcome read?
**A.** Its outcome is “inactive”.

**Q.** Which outcome does the source give for `CN1CCN(Cc2cc(-c3ccc4[nH]c(=O)oc4c3)co2)[C@@H](c2ccc(F)cc2)C1` here?
**A.** The outcome was “inactive”.

**Q.** Which outcome does the source give for `CC(=O)OC/C=C(\C)CCC=C(C)C` here?
**A.** The outcome was “inactive”.

**Q.** How did the outcome turn out when `CCCCCCCCCCCC(=O)OC` was run?
**A.** Its outcome is “inactive”.

**Q.** `Oc1ccc2c(c1)OC[C@@H](N1CCC(O)(c3ccc(F)cc3)CC1)[C@H]2O` was tested. Which outcome did it give?
**A.** Its outcome is “inactive”.

**Q.** With `O=C(OCCCCCOC(=O)c1ccccc1)c1ccccc1` as the molecule, how does the AC50 read?
**A.** The AC50 was 1.62 µM (active).

**Q.** For `NCC1(Cc2noc(=O)[nH]2)CCCCC1`, which outcome is on record?
**A.** The outcome was “inactive”.

**Q.** With `CCCCOC(=O)CCCCCCCCC(=O)OCCCC` as the molecule, how does the outcome read?
**A.** Its outcome is “inactive”.

**Q.** For `CCc1c(C(=O)NN2CCCCC2)nn(-c2ccc(Cl)cc2Cl)c1-c1ccc(Br)cc1`, which outcome is on record?
**A.** Its outcome is “inactive”.

**Q.** `O=C(O)CCCCC(=O)O` was tested. Which outcome did it give?
**A.** The outcome was “inactive”.

**Q.** With `Cc1c(C(=O)O)c(O)cc2c1C(=O)c1c(O)c([C@@H]3O[C@H](CO)[C@@H](O)[C@H](O)[C@H]3O)c(O)c(O)c1C2=O` as the molecule, how does the outcome read?
**A.** Its outcome is “inactive”.

**Q.** For `Cc1ccc(C)c(O)c1C`, which outcome is on record?
**A.** The outcome was “inactive”.

**Q.** How did the outcome turn out when `OC[C@@H](O)[C@@H](O)[C@H](O)[C@H](O)CO` was run?
**A.** Its outcome is “inactive”.

**Q.** For `C1CCC(SSC2CCCCC2)CC1`, which outcome is on record?
**A.** The outcome was “inactive”.

**Q.** How did the AC50 turn out when `Cc1oc(-c2ccccc2)nc1CCOc1cccc2c1ccn2CCC(=O)O` was run?
**A.** Its AC50 is 9.92 µM (active).

**Q.** How did the outcome turn out when `Cc1ccccc1Cl` was run?
**A.** The outcome was “inactive”.

**Q.** How did the outcome turn out when `c1cc(-c2ccncc2)ccn1` was run?
**A.** Its outcome is “inactive”.

**Q.** Which outcome does the source give for `Cc1cc(=O)[nH]c(=S)[nH]1` here?
**A.** Its outcome is “inactive”.

**Q.** With `Cc1cccc([N+](=O)[O-])c1C` as the molecule, how does the outcome read?
**A.** The outcome was “inactive”.

**Q.** For `CCCCCCOCCO`, which outcome is on record?
**A.** The outcome was “inactive”.

**Q.** How did the outcome turn out when `CC(CO)OC(C)CO` (configuration not stated) (tested in a mixture with another compound) was run?
**A.** The outcome was “inactive”.

**Q.** With `O=C(O)Cc1ccccc1Nc1c(Cl)cccc1Cl` as the molecule, how does the outcome read?
**A.** The outcome was “inactive”.

**Q.** For `Cc1ccc(C(C)C)c(O)c1`, which outcome is on record?
**A.** Its outcome is “inactive”.

**Q.** `CN1CCCC1=O` was tested. Which outcome did it give?
**A.** The outcome was “inactive”.

**Q.** For `Nc1ccc2c(c1)C(=O)c1ccccc1C2=O`, which outcome is on record?
**A.** Its outcome is “inactive”.

**Q.** Which outcome does the source give for `CC1=C(/C=C/C(C)=C/C=C/C(C)=C/CO)C(C)(C)CCC1` here?
**A.** The outcome was “inactive”.

**Q.** `CCCCCCCCCCCCCO` was tested. Which outcome did it give?
**A.** Its outcome is “inactive”.

Read-out: Heat shock 70 kDa protein 1 (HSPA1A), gene 3303
Experiment: LTEA_HepaRG_HSPA1A: Life Technologies and Expression Analysis (LTEA) Assay for Heat shock 70 kDa protein 1 (HSPA1A) using HepaRG (AID 2283502)
Conditions: mRNA level, 48 h; actives raise or lower the signal
Method in brief: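 HSPA1A induction in human HepaRG liver cells is measured after 48 h of chemical treatment (100 uM maximum, 0.5% DMSO vehicle). Expression comes from qRT-PCR normalized to endogenous controls.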

**Q.** For `COc1cc(C=O)ccc1O`, which outcome is on record?
**A.** The outcome was “inactive”.

**Q.** How did the outcome turn out when `COC(=O)c1ccc(O)cc1` was run?
**A.** The outcome was “inactive”.

**Q.** For `C=CCc1ccc(O)c(OC)c1`, which outcome is on record?
**A.** The outcome was “inactive”.

**Q.** For `CN1CCN(Cc2cc(-c3ccc4[nH]c(=O)oc4c3)co2)[C@@H](c2ccc(F)cc2)C1`, which outcome is on record?
**A.** The outcome was “inactive”.

**Q.** How did the outcome turn out when `CC(=O)OC/C=C(\C)CCC=C(C)C` was run?
**A.** The outcome was “inactive”.

**Q.** With `CCCCCCCCCCCC(=O)OC` as the molecule, how does the outcome read?
**A.** Its outcome is “inactive”.

**Q.** `Oc1ccc2c(c1)OC[C@@H](N1CCC(O)(c3ccc(F)cc3)CC1)[C@H]2O` was tested. Which outcome did it give?
**A.** The outcome was “inactive”.

**Q.** `O=C(OCCCCCOC(=O)c1ccccc1)c1ccccc1` was tested. Which outcome did it give?
**A.** The outcome was “inactive”.

**Q.** For `NCC1(Cc2noc(=O)[nH]2)CCCCC1`, which outcome is on record?
**A.** Its outcome is “inactive”.

**Q.** Which outcome does the source give for `CCCCOC(=O)CCCCCCCCC(=O)OCCCC` here?
**A.** Its outcome is “inactive”.

**Q.** With `CCc1c(C(=O)NN2CCCCC2)nn(-c2ccc(Cl)cc2Cl)c1-c1ccc(Br)cc1` as the molecule, how does the AC50 read?
**A.** The AC50 was 86.3 µM (active).

**Q.** `O=C(O)CCCCC(=O)O` was tested. Which outcome did it give?
**A.** The outcome was “inactive”.

**Q.** For `Cc1c(C(=O)O)c(O)cc2c1C(=O)c1c(O)c([C@@H]3O[C@H](CO)[C@@H](O)[C@H](O)[C@H]3O)c(O)c(O)c1C2=O`, which outcome is on record?
**A.** The outcome was “inactive”.

**Q.** `Cc1ccc(C)c(O)c1C` was tested. Which outcome did it give?
**A.** The outcome was “inactive”.

**Q.** `OC[C@@H](O)[C@@H](O)[C@H](O)[C@H](O)CO` was tested. Which outcome did it give?
**A.** The outcome was “inactive”.

**Q.** With `C1CCC(SSC2CCCCC2)CC1` as the molecule, how does the outcome read?
**A.** The outcome was “inactive”.

**Q.** For `Cc1oc(-c2ccccc2)nc1CCOc1cccc2c1ccn2CCC(=O)O`, which outcome is on record?
**A.** The outcome was “inactive”.

**Q.** `Cc1ccccc1Cl` was tested. Which outcome did it give?
**A.** The outcome was “inactive”.

**Q.** With `c1cc(-c2ccncc2)ccn1` as the molecule, how does the outcome read?
**A.** Its outcome is “inactive”.

**Q.** Which outcome does the source give for `Cc1cc(=O)[nH]c(=S)[nH]1` here?
**A.** Its outcome is “inactive”.

**Q.** For `Cc1cccc([N+](=O)[O-])c1C`, which outcome is on record?
**A.** Its outcome is “inactive”.

**Q.** Which outcome does the source give for `CCCCCCOCCO` here?
**A.** Its outcome is “inactive”.

**Q.** Which outcome does the source give for `CC(CO)OC(C)CO` (configuration not stated) (tested in a mixture with another compound) here?
**A.** Its outcome is “inactive”.

**Q.** With `O=C(O)Cc1ccccc1Nc1c(Cl)cccc1Cl` as the molecule, how does the outcome read?
**A.** The outcome was “inactive”.

**Q.** How did the outcome turn out when `Cc1ccc(C(C)C)c(O)c1` was run?
**A.** Its outcome is “inactive”.

**Q.** For `CN1CCCC1=O`, which outcome is on record?
**A.** Its outcome is “inactive”.

**Q.** For `Nc1ccc2c(c1)C(=O)c1ccccc1C2=O`, which outcome is on record?
**A.** The outcome was “inactive”.

**Q.** With `CC1=C(/C=C/C(C)=C/C=C/C(C)=C/CO)C(C)(C)CCC1` as the molecule, how does the AC50 read?
**A.** Its AC50 is 68.4 µM (active).

**Q.** With `CCCCCCCCCCCCCO` as the molecule, how does the outcome read?
**A.** Its outcome is “inactive”.

Read-out: Hypoxia-inducible factor 1-alpha (Homo sapiens) (UniProt Q16665)
Experiment: LTEA_HepaRG_HIF1A: Life Technologies and Expression Analysis (LTEA) Assay for Hypoxia-inducible factor 1 (HIF1A) Trancription factor using HepaRG (AID 2283503);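 note: HIF1A transcript by TaqMan qRT-PCR normalized to ACTB GAPDH and POLR2A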
Conditions: mRNA level, 48 h; actives raise or lower the signal
Method in brief: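 HepaRG, 48 h exposure, 8-pt half-log series from 100 uM, 0.5% DMSO vehicle, duplicates. Readout: HIF1A transcript by qRT-PCR (Fluidigm array), housekeeping-normalised. Bidirectional curve fit vs DMSO baseline.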

**Q.** How did the outcome turn out when `COc1cc(C=O)ccc1O` was run?
**A.** Its outcome is “inactive”.

**Q.** Which outcome does the source give for `COC(=O)c1ccc(O)cc1` here?
**A.** Its outcome is “inactive”.

**Q.** With `C=CCc1ccc(O)c(OC)c1` as the molecule, how does the outcome read?
**A.** The outcome was “inactive”.

**Q.** `CN1CCN(Cc2cc(-c3ccc4[nH]c(=O)oc4c3)co2)[C@@H](c2ccc(F)cc2)C1` was tested. Which outcome did it give?
**A.** Its outcome is “inactive”.

**Q.** How did the outcome turn out when `CC(=O)OC/C=C(\C)CCC=C(C)C` was run?
**A.** The outcome was “inactive”.

**Q.** How did the outcome turn out when `CCCCCCCCCCCC(=O)OC` was run?
**A.** Its outcome is “inactive”.

**Q.** With `Oc1ccc2c(c1)OC[C@@H](N1CCC(O)(c3ccc(F)cc3)CC1)[C@H]2O` as the molecule, how does the outcome read?
**A.** Its outcome is “inactive”.

**Q.** With `O=C(OCCCCCOC(=O)c1ccccc1)c1ccccc1` as the molecule, how does the outcome read?
**A.** The outcome was “inactive”.

**Q.** With `NCC1(Cc2noc(=O)[nH]2)CCCCC1` as the molecule, how does the outcome read?
**A.** The outcome was “inactive”.

**Q.** Which outcome does the source give for `CCCCOC(=O)CCCCCCCCC(=O)OCCCC` here?
**A.** Its outcome is “inactive”.

**Q.** Which AC50 does the source give for `CCc1c(C(=O)NN2CCCCC2)nn(-c2ccc(Cl)cc2Cl)c1-c1ccc(Br)cc1` here?
**A.** Its AC50 is 86.6 µM (active).

**Q.** Which outcome does the source give for `O=C(O)CCCCC(=O)O` here?
**A.** The outcome was “inactive”.

**Q.** `Cc1c(C(=O)O)c(O)cc2c1C(=O)c1c(O)c([C@@H]3O[C@H](CO)[C@@H](O)[C@H](O)[C@H]3O)c(O)c(O)c1C2=O` was tested. Which outcome did it give?
**A.** Its outcome is “inactive”.

**Q.** For `Cc1ccc(C)c(O)c1C`, which outcome is on record?
**A.** The outcome was “inactive”.

**Q.** With `OC[C@@H](O)[C@@H](O)[C@H](O)[C@H](O)CO` as the molecule, how does the outcome read?
**A.** Its outcome is “inactive”.

**Q.** Which outcome does the source give for `C1CCC(SSC2CCCCC2)CC1` here?
**A.** Its outcome is “inactive”.

**Q.** Which outcome does the source give for `Cc1oc(-c2ccccc2)nc1CCOc1cccc2c1ccn2CCC(=O)O` here?
**A.** Its outcome is “inactive”.

**Q.** How did the outcome turn out when `Cc1ccccc1Cl` was run?
**A.** Its outcome is “inactive”.

**Q.** With `c1cc(-c2ccncc2)ccn1` as the molecule, how does the outcome read?
**A.** The outcome was “inactive”.

**Q.** `Cc1cc(=O)[nH]c(=S)[nH]1` was tested. Which outcome did it give?
**A.** The outcome was “inactive”.

**Q.** For `Cc1cccc([N+](=O)[O-])c1C`, which outcome is on record?
**A.** The outcome was “inactive”.

**Q.** Which outcome does the source give for `CCCCCCOCCO` here?
**A.** The outcome was “inactive”.

**Q.** How did the outcome turn out when `CC(CO)OC(C)CO` (configuration not stated) (tested in a mixture with another compound) was run?
**A.** The outcome was “inactive”.

**Q.** With `O=C(O)Cc1ccccc1Nc1c(Cl)cccc1Cl` as the molecule, how does the outcome read?
**A.** Its outcome is “inactive”.

**Q.** `Cc1ccc(C(C)C)c(O)c1` was tested. Which outcome did it give?
**A.** Its outcome is “inactive”.

**Q.** For `CN1CCCC1=O`, which outcome is on record?
**A.** Its outcome is “inactive”.

**Q.** Which outcome does the source give for `Nc1ccc2c(c1)C(=O)c1ccccc1C2=O` here?
**A.** Its outcome is “inactive”.

**Q.** `CC1=C(/C=C/C(C)=C/C=C/C(C)=C/CO)C(C)(C)CCC1` was tested. Which outcome did it give?
**A.** Its outcome is “inactive”.

**Q.** With `CCCCCCCCCCCCCO` as the molecule, how does the outcome read?
**A.** The outcome was “inactive”.
